Measurements as given in ChEMBL document CHEMBL4513216, “Probing the Open Global Health Chemical Diversity Library for Multistage-Active Starting Points for Next-Generation Antimalarials” (ACS Infect Dis, 2020).
Out of some 69,000 compounds screened, about 8,600 (12%) showed an effect of 50% or more. The entries come from a sample that favours strong results as a whole.

Test system: Plasmodium berghei
Experiment: Screen against P. berghei liver stage (PbLuc), transformed with Luciferase, at 10uM
Format: functional, HepG2
Details: tested at 10 uM

Point of comparison: `CC(C)c1nnsc1CNC(=O)C1CCN(C(=O)C2CCCC2)CC1`, INHIBITION 41.6%. Against it:
- Cc1nccc(N2CCN(C3CCOCC3)CC(C(=O)N(C)C)C2)n1 (stereo unspecified) — lower, 25.8%
- CC(C)(C)CCCC(=O)Nc1ccnn1C1CCS(=O)(=O)C1 (stereo unspecified) — higher, 46.6%
- CC(Nc1cccc2c1OCCO2)C(=O)NC(N)=O (stereo unspecified) — lower, -45.2%
- O=C(CN1CCCC1)N1CCCC(c2cc(=O)n3c(n2)CCCCC3)C1 (stereo unspecified) — lower, 14.7%
- CN(C)C(=O)N[C@@H]1CN(S(C)(=O)=O)[C@@H]2CCCO[C@@H]21 — higher, 60%
- CN(C)C(=O)N[C@@H]1CN(C2CCOCC2)[C@@H]2CCCO[C@@H]21 — lower, 20.1%
- CN(C)C(=O)N[C@H]1CN(C2CCOCC2)[C@@H]2CCCO[C@H]12 — higher, 43.8%
- COCC(NC(=O)c1cccnc1)c1cccc(C(F)(F)F)c1 (stereo unspecified) — lower, 7.44%
- CNC(=O)CCc1cc(C2CCNCC2)nc(C)n1 — lower, 27.8%
- Oc1cc(C2CCCCN2C2CCCC2)nc(-c2ccncc2)n1 (stereo unspecified) — lower, 16.5%
- Cn1cc(CN2CCCN(C(=O)c3ccccn3)CC2)cn1 — lower, -13.35%
- CC(OCC1CC1)C(=O)N1CCCN(Cc2nccn2C(C)C)CC1 (stereo unspecified) — higher, 46.2%
- Cn1cc(CN2CCCN(C(=O)c3cn4ccccc4n3)CC2)cn1 — higher, 56.6%
- CC(OCC1CC1)C(=O)N1CCCN(Cc2cnn(C)c2)CC1 (stereo unspecified) — higher, 60.5%
- Cn1cc(CN2CCCN(C(=O)c3cc[nH]n3)CC2)cn1 — lower, 23.2%
- CC(OCC1CC1)C(=O)N1CCCN(Cc2cscn2)CC1 (stereo unspecified) — lower, 11.67%
- Cc1cccc(C(=O)N2CCCN(Cc3cnn(C)c3)CC2)n1 — lower, 31.8%
- Cc1nc(C(=O)N2CCCN(Cc3cnn(C)c3)CC2)ccc1C#N — lower, 15.1%
- Cn1cc(CN2CCCN(C(=O)c3ccc4ccccc4n3)CC2)cn1 — higher, 52.35%
- CC(C)CNC(=O)c1cn(-c2ccccn2)c(=O)c2ccccc12 — lower, 13.9%
- CCN1CC2(CC1=O)CN(C(=O)NC(C)C)CCN(C(=O)NC(C)C)C2 — lower, 27.5%
- Cc1cnn(CC2CN(CC(=O)N(C)Cc3ccsc3)CCO2)c1 (stereo unspecified) — lower, -89%
- CS(=O)(=O)c1cccc(C(=O)N2CCCC(n3cccn3)C2)c1 (stereo unspecified) — lower, 1.94%
- O=C(CN1CCCC(Cn2cncn2)C1)NCc1ccccc1F (stereo unspecified) — lower, 19.4%
- CC(C)c1nn(C)c(N(C)C)c1CNCc1cccc2cccnc12 — lower, 19.283%
- CC(C)CC(=O)N1CC[C@H]2N(C)CC[C@@]2(C(=O)Nc2cccnc2)CC1 — lower, 26.7%
- Cc1c(C2N3CC4(C(C)C)CN2CC(C(C)C)(C3)C4=O)[nH]c(=O)[nH]c1=O (stereo unspecified) — higher, 54.3%
- Cc1c(C2N3CC4(C)CN2CC(C)(C3)C4=O)[nH]c(=O)[nH]c1=O (stereo unspecified) — higher, 46.6%
- CCC12CN3CC(CC)(CN(C1)C3c1[nH]c(=O)[nH]c(=O)c1C)C2=O (stereo unspecified) — lower, 11.1%
- O=C(C1CCC1)N1C[C@H]2CC[C@@H](C1)N(S(=O)(=O)c1cccnc1)C2 — lower, -70.7%
- O=C(NCCCNC(=O)c1cccc(O)c1)Nc1ccc(F)cc1F — lower, -4.74%
- COCc1noc(C2(c3ccc(F)cc3)CC2)n1 — lower, 11.6%
- COCc1noc(C2(c3ccc(F)cc3)CCC2)n1 — higher, 77.2%
- COCc1noc(C2(c3ccc(F)cc3)CCOCC2)n1 — lower, 15.1%
- COCc1ncn2c1CN(C(=O)c1ccc3ccccc3n1)CC2 — lower, -6.3%
- CC(C)(C)C(=O)NCCC(=O)N1CCC(Nc2cccnn2)CC1 — lower, 41.5%
- O=C(CNCCn1cccn1)NCC1(c2ccccc2)CC1 — lower, 8.48%
- O=C(CNCCn1cccn1)NCC1(c2ccccc2)CCC1 — higher, 72.8%
- O=C(CNCCn1cccn1)NCC1(c2ccccc2)CCCC1 — lower, -23.9%
- CN1CCC(NC(=O)c2cc(Cl)cc(Br)c2O)C1=O (stereo unspecified) — lower, 24.4%
- OC1(CN2CCCCC2)CCN(c2nccc(C(F)(F)F)n2)C1 (stereo unspecified) — higher, 46.7%
- Fc1cc(CNCc2ccc3c(c2)CCO3)ccc1N1CCOCC1 — higher, 55.1%
- c1cc(CNCc2ccc3c(c2)CCO3)cc(N2CCOCC2)n1 — lower, -1.58%
- O=S(=O)(CCNCc1ccc2c(c1)CCO2)N1CCOCC1 — lower, -3.19%
- CC(C)c1nc(C2CCCN(C(=O)c3nccn4ccnc34)C2)no1 (stereo unspecified) — lower, 9.64%
- Cc1cn(Cc2ccccc2)nc1N — lower, 24.8%
- O=C(c1cc(Br)ccc1-n1cnnn1)N1CCCC1 — lower, 28.6%
- CC(C)c1nnsc1CNC(=O)C1CCN(C(=O)C2CCC2)CC1 — higher, 44.6%
- CC(C)c1nnsc1CNC(=O)C1CCCN(C(=O)N(C)C)C1 (stereo unspecified) — higher, 53.5%
- Nc1no[n+]([O-])c1C(=O)NCc1ccco1 — lower, 5.7%
